Experimental data: PubChem BioAssay (NCATS)
Where “and” joins values, the source holds several entries; their conditions need not be identical. Equal entries are not always repeated. Inconclusive results are not listed. Where a structure was tested more than once in an assay, its records may differ in their call. Calls of active or inactive are those of the source. Unless noted, calls follow the shape of the dose curve; as a rule, active = well fitted curve in the direction sought with a large enough effect; inconclusive = small, poorly fitted or top-dose-only effect, or another doubt; inactive = no such curve, though single readings can be large; an effect the other way counts as inactive or inconclusive.

Key:
[1] = Primary qHTS for inhibitors of nuclear receptor binding SET domain protein 2 (NSD2) in an isogenic RCH-ACV NSD2 p.E1099K mutant (9B) (AID 1645876); conditions: RCH-ACV NSD2 E1099K (9B) viability, CellTiter-Glo, 72 h; series mostly up to 44.9 µM; also: nearly all actives have a fitted effect of over 70% in size; also: potency is read from the fitted curve at half-maximal effect
[2] = Primary qHTS for inhibitors of nuclear receptor binding SET domain protein 2 (NSD2) in an RCH-ACV wild type WT cells (2C) (AID 1645877); conditions: RCH-ACV (leukaemia line) NSD2 WT (2C) viability, CellTiter-Glo, 72 h; series mostly up to 44.9 µM; also: nearly all actives have a fitted effect of over 70% in size; also: potency is read from the fitted curve at half-maximal effect
[3] = molecular target: Catechol O-methyltransferase (Homo sapiens) (UniProt P21964); experiment: Confirmatory Screen for Target Class Profiling of Small Molecule Inhibitors of Methyltransferases (AID 1745852; calls by dose curve; as to activity change, negative = inhibition: % is scaled to controls: 0 for no effect and ±100 for the full control effect); conditions: MTase-Glo luminescence, SAH detection, recombinant enzyme; measured here: COMT max response; stronger effect = lower value
[4] = molecular target: Guanidinoacetate N-methyltransferase (Homo sapiens) (UniProt Q14353); experiment: as above; conditions: MTase-Glo luminescence, SAH detection, recombinant enzyme; activity change, negative = inhibition: at 57.3 µM (top of the series) unless noted
[5] = molecular target: Nicotinamide N-methyltransferase (Homo sapiens) (UniProt P40261); experiment: as above; conditions: MTase-Glo luminescence, SAH detection, recombinant enzyme; measured here: NNMT max response; stronger effect = lower value
[6] = molecular target: Phenylethanolamine N-methyltransferase (Homo sapiens) (UniProt P11086); experiment: as above; conditions: MTase-Glo luminescence, SAH detection, recombinant enzyme; measured here: PNMT max response; stronger effect = lower value
[7] = molecular target: Rap guanine nucleotide exchange factor 3 (Homo sapiens) (UniProt O95398); experiment: Confirmatory qHTS for antagonist of cAMP-regulated guanine nucleotide exchange factor 3 (EPAC1) (AID 1645880); conditions: EPAC1 Rap1B-BODIPY-GDP exchange, fluorescence; series mostly up to 115 µM; also: potency is read from the fitted curve at half-maximal effect; nearly all actives have a fitted effect of over 55% in size
In short: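 Released BODIPY-GDP fluoresces less than Rap1-bound BODIPY-GDP; the signal is followed at 480/540 nm at 5-min intervals over 30 min, after 5 min at room temperature. Reactions contain 100 nM EPAC1, 250 nM RAP1B-BODIPY-GDP and 50 uM GDP; results are normalized to ATA and DMSO.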

[8] = molecular target: Rap guanine nucleotide exchange factor 3 (Homo sapiens) (UniProt O95398); experiment: Confirmatory qHTS for agonist of cAMP-regulated guanine nucleotide exchange factor 3 (EPAC1) (AID 1645881); conditions: EPAC1 Rap1B BODIPY-GDP exchange fluorescence, 100% = cAMP control response; series mostly up to 154 µM;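 also: EPAC1 catalysed release of BODIPY-GDP from Rap1B seen as fluorescence loss; nearly all actives have a fitted effect of over 75% in size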
[9] = molecular target: Rap guanine nucleotide exchange factor 4 (Homo sapiens) (UniProt Q8WZA2); experiment: Confirmatory qHTS for agonist of cAMP-regulated guanine nucleotide exchange factor 4 (EPAC2) (AID 1645884); conditions: EPAC2 GEF activity, Rap1B-BODIPY-GDP fluorescence, percent relative to cAMP agonist control; series mostly up to 154 µM;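 also: nucleotide exchange releases bodipy-GDP from Rap1 and this lowers its fluorescence; % is scaled to controls: 0 for no effect and ±100 for the full control effect; nearly all actives have a fitted effect of over 65% in size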
[10] = molecular target: Rap guanine nucleotide exchange factor 4 (Homo sapiens) (UniProt Q8WZA2); experiment: Confirmatory qHTS for antagonist of cAMP-regulated guanine nucleotide exchange factor 4 (EPAC2) (AID 1645885); conditions: EPAC2 Rap1B-BODIPY-GDP exchange fluorescence, biochemical; series mostly up to 114 µM; also: nearly all actives have a fitted effect of over 25% in size; also: potency is read from the fitted curve at half-maximal effect; as to activity change, negative = inhibition: % is scaled to controls: 0 for no effect and ±100 for the full control effect

Sequence of Phenylethanolamine N-methyltransferase (Homo sapiens) (P11086 whole entry, looked up): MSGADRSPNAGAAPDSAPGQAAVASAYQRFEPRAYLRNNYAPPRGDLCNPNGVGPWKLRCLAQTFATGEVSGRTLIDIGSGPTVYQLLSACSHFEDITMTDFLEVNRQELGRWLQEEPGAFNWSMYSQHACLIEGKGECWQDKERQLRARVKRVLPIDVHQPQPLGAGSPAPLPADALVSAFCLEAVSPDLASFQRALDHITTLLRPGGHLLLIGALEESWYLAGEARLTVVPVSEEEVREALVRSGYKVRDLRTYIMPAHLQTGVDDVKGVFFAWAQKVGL
Sequence of Rap guanine nucleotide exchange factor 4 (Homo sapiens) (Q8WZA2 whole entry, looked up): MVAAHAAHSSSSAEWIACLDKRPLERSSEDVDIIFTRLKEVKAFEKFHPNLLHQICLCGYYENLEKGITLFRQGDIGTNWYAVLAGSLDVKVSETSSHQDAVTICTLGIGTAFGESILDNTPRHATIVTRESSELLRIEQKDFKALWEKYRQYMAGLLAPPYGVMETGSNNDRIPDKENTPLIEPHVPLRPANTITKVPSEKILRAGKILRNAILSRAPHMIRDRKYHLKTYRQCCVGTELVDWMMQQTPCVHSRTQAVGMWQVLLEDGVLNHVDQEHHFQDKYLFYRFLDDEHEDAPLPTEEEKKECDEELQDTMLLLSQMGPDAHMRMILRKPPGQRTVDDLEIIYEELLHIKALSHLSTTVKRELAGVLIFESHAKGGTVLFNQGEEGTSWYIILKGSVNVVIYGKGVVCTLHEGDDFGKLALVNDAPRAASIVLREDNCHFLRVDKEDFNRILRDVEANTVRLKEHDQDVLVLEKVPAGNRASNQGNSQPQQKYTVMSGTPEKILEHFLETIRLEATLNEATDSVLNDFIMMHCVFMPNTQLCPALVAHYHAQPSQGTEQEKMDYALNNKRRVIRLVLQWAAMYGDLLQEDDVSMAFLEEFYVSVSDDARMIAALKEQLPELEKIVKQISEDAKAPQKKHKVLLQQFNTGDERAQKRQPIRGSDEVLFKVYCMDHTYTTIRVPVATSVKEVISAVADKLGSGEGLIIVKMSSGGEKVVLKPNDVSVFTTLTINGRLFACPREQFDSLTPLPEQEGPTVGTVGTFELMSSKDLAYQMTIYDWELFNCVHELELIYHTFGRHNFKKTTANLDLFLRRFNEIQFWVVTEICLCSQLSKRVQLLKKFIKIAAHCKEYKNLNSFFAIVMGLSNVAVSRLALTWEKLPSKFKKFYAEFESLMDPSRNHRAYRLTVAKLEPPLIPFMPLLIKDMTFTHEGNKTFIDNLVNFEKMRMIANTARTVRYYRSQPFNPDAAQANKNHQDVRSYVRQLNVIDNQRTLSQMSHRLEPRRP
Sequence of Rap guanine nucleotide exchange factor 3 (Homo sapiens) (O95398 whole entry, looked up): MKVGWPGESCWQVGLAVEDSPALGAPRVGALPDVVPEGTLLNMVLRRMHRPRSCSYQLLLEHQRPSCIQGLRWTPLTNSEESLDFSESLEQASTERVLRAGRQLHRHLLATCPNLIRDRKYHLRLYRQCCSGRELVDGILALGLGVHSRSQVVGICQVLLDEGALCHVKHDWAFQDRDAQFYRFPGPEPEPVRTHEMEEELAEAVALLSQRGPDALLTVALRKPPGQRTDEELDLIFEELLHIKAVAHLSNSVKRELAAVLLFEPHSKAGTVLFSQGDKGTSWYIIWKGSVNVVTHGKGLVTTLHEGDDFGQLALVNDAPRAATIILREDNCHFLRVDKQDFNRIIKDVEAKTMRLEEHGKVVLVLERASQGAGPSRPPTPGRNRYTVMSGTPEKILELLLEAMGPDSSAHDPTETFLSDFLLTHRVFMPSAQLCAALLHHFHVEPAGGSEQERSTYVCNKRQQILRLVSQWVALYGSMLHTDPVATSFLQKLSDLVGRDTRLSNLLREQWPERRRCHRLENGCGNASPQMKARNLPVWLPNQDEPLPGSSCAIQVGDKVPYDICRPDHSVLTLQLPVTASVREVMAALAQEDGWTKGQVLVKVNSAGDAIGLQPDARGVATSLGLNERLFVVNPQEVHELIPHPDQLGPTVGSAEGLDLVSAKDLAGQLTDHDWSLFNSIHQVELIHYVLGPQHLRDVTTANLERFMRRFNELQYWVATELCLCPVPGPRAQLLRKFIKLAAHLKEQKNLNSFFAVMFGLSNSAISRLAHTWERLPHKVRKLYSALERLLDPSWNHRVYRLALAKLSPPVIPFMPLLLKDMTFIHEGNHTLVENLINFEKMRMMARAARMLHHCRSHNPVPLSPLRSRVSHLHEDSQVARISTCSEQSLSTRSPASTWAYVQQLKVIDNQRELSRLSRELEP
Sequence of Nicotinamide N-methyltransferase (Homo sapiens) (P40261 whole entry, looked up): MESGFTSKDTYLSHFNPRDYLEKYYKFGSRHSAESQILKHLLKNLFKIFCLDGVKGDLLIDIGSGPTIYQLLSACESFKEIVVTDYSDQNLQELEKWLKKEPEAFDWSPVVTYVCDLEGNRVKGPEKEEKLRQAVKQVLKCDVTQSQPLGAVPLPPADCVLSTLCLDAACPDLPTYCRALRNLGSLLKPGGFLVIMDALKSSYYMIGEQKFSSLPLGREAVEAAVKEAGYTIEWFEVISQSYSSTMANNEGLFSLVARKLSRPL
Sequence of Catechol O-methyltransferase (Homo sapiens) (P21964 whole entry, looked up): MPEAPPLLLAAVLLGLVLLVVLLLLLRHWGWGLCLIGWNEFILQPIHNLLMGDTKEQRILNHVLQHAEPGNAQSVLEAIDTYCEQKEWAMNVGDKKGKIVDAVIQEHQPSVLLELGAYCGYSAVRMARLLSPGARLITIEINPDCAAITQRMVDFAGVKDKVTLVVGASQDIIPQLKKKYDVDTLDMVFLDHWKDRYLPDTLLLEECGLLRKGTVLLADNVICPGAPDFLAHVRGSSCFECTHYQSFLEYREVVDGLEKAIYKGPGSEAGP

CCN(c1ccccc1)c1cc(NC)[n+](C)c(C)n1
Potency [1]: inactive
Potency [2]: inactive

Nc1nccc(-c2ccc3noc(-c4ccc(Cl)cc4)c3c2)n1
Potency [1]: inactive
activity [3]: -4.29%
activity change, negative = inhibition [4]: 4.33%
activity [5]: -9.7%
activity [6]: -0.0134%

CC(C)(Sc1ccc(CCN(CCCCC2CCCCC2)C(=O)NC2CCCCC2)cc1)C(=O)O
Potency [1]: inactive
Potency [2]: inactive
Potency [7]: 28 µM (active) and 42.6 µM (active)
outcome [8]: inactive
outcome [9]: inactive
Potency [10]: 44.1 µM (active) and inactive and 39.3 µM (active)
activity [3]: -3.21%
activity change, negative = inhibition [4]: 2.53%
activity [5]: -46.1%
activity [6]: -8.68%

CCC(=O)N[C@H]1CC[C@H](C(=O)N(C)c2ccc(-c3nc4ccccc4o3)cc2)C1
Potency [2]: 18.6 µM (active)

c1ccc(-c2nn3c(c2-c2ccnc4cc(OCCN5CCOCC5)ccc24)CCC3)nc1
Potency [1]: 16.6 µM (active)
Potency [2]: 16.6 µM (active)

CCCCCCCc1ccc(CCc2cccc(O)c2C(=O)O)cc1
Potency [2]: inactive
activity [3]: -2.12%
activity change, negative = inhibition [4]: -1.62%
activity [5]: -13.2%
activity [6]: 1.23%

Nc1nc2[nH]cc(CCc3ccc(C(=O)N[C@@H](CCC(=O)O)C(=O)O)cc3)c2c(=O)[nH]1
Potency [1]: 0.296 µM (active)
Potency [2]: 0.296 µM (active)

N#CC[C@H](C1CCCC1)n1cc(-c2ncnc3[nH]ccc23)cn1
Potency [1]: 16.3 µM (active) and 9.34 µM (active)
Potency [2]: 18.3 µM (active) and 9.34 µM (active)

COc1ccc(-c2ccc3c(N4CCOCC4)nc(N4C[C@@H](C)O[C@@H](C)C4)nc3n2)cc1CO
Potency [1]: 0.662 µM (active)
Potency [2]: inactive

NC(=O)c1ccc(I)c([N+](=O)[O-])c1
Potency [1]: 18.6 µM (active)
Potency [2]: 16.6 µM (active)
